Data reported in PubChem BioAssay AID932 (The Scripps Research Institute Molecular Screening Center, 2007).
Hit rate of the full screen: of about 200,000 compounds, about 5,100 (2.5%) were called active. The full list was thinned out, with actives kept by preference. A number with no mark means an inactive call.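 Rule for the calls: active = activation above the screen-wide mean activation plus 3 SD (cut at about 130% in these data); inactive = the rest.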

Assay: potentiators of IFN-gamma driven STAT1 reporter – cell-based, HTS, luciferase reporter, primary screen (AID 932);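 note: raw ratio to IFN-gamma control signal so 100% means no change and 0% no light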
Settings: NIH 3T3 STAT1-luciferase reporter, luminescence, at 5.5 µM, active compounds read high, 100% = IFN-gamma alone, no compound

Structure (SMILES)	activation (% of control)
Cc1cc(/C=C2/C(=N)N3C(=NC2=O)SN=C3S(C)(=O)=O)c(C)n1-c1ccccc1	107%
O=C(Nc1nnc(CCc2ccccc2)s1)C1CCCO1 (stereo unspecified)	109%
Cc1nc2cc(NC(=O)NCc3ccccc3)ccc2o1	111%
CC(C)CC(=O)N/C(N)=N/c1nc2ccccc2s1	123%
CC(=O)c1cnc(SCCN2C(=O)c3ccccc3C2=O)nc1C	95.5%
N#CC(=C1SC=CS1)c1nc(-c2ccccc2)cs1	133% (active)
Cc1ccc(C(=O)NNC(=O)c2cccs2)cc1	130% (active)
CS(=O)(=O)N(CC(=O)N1CCCC1)Cc1ccccc1	98.3%
CC(=O)Nc1ccc(S(=O)(=O)Oc2ccc(/C=N/N=C3/NC(=O)C(CC(=O)O)S3)cc2)cc1 (stereo unspecified)	97.8%
Cc1ccc(NC(=S)NC(=O)c2ccc(-c3ccccc3)cc2)cc1	98.2%
COc1ccc(-n2cc(CN(C)Cc3n[nH]c(=O)[nH]3)c(-c3cccc(F)c3)n2)cc1	104%
Cc1cccc(NC(=O)c2ccc3ccccc3n2)n1	131% (active)
Cc1cccc(OC(=O)c2sc3ncn(C)c(=O)c3c2C)c1	134% (active)
O=C(NC1CC1)c1ccc(-c2ccccc2)cc1	131% (active)
COc1ccc(-c2noc(COc3ccc(Cl)c(C)c3)n2)cc1	93.9%
COc1ccccc1Nc1ncnc2c1oc1ccccc12	137% (active)
CC1CCN(C(=S)c2ccc(-c3ccc(Cl)cc3Cl)o2)CC1	85.7%
Cc1cccc(NC(=S)N(CCN(C)C)C(C)c2ccco2)c1 (stereo unspecified)	97.6%
COc1ccc(CCNC(=O)CN(c2ccccc2)S(C)(=O)=O)cc1	98%
O=C(NC1CCC(O)CC1)c1ccc(S(=O)(=O)NCc2ccco2)cc1 (stereo unspecified)	93.2%
Cc1c(Cl)cccc1NC(=S)N(Cc1ccccc1)Cc1cccnc1	94.9%
CC(=O)c1sc(NC(=O)c2ccc(C)cc2)nc1C	161% (active)

Structure (SMILES)	activation (% of control)
O=C(c1ccc(Cl)cc1)c1cnc(Nc2ccccc2)s1	119%
COc1ccc2oc(-c3cccc(NC(=O)CSc4ccc(Cl)cc4)c3)nc2c1	163% (active)
CCOC(=O)c1oc2c(CN3CCN(CCO)CC3)c(O)c(CC)cc2c(=O)c1-c1nc2ccccc2s1	104%
Cc1[nH]n(-c2ccc(Cl)cc2)c(=O)c1/C=N/n1c(C)nc2ccccc2c1=O	99.3%
COc1ccc(/C=N/NC(=O)Cn2cc(C(F)(F)F)ccc2=O)cc1	97.9%
NS(=O)(=O)c1ccc(NC(=S)Nc2ccc(Br)c(Cl)c2)cc1	94.5%
COc1cccc(-n2c(=O)c3c(C)c(C(=O)N(C)C)sc3n(CC(=O)NCCc3ccc(OC)c(OC)c3)c2=O)c1	97.9%
Cc1ccc(-c2csc(NC(=O)c3cnccn3)n2)cc1C	105%
Cc1nnc(SCC(=O)N2CCc3ccccc32)n1-c1ccccc1	100%
CC(C)c1ccc(C(=O)NCCCc2ccccc2)cc1	131% (active)
CC1(C)CC(N(Cc2ccccc2)C(=O)Cc2ccccc2)CCO1 (stereo unspecified)	89.7%
COc1ccc(-c2nn3c(-c4ccccc4)nnc3s2)cc1OC	114%
Cc1nc(N)c(Br)c(C)c1Br	96.7%
CCCn1c(SCC(=O)Nc2ccc(C)c(S(=O)(=O)N3CCOCC3)c2)n[nH]c1=O	90.6%
c1c2c(cc3sc(N4CCCCC4)nc13)OCCO2	56.4%
Cc1ccc(NCc2n[nH]c(=S)n2-c2ccccc2)cc1Cl	114%
CCNc1nc(-c2cc3ccccc3o2)cs1	176% (active)
CCn1c(CSCc2c(Cl)cccc2Cl)n[nH]c1=S	98.8%
CCCNC(=S)N1CCCC(c2nc3ccccc3[nH]2)C1 (stereo unspecified)	94.6%
CC(=O)c1cnc(-c2ccccc2)s1	116%
COc1ccc(-c2cn3cccnc3n2)cc1	118%
Cc1ccc(/C=N/NC(=O)CSc2nc3ccccc3o2)cc1	111%

Structure (SMILES)	activation (% of control)
CC(C)CCN1CCN(Cc2ccc(C(F)(F)F)cc2)CC1CCO (stereo unspecified)	100%
Cc1ccc(NC(=O)Nc2cccc(C(F)(F)F)c2)nc1	129% (active)
N#Cc1ccccc1NC(=O)COc1c(Br)cc(Br)c2cccnc12	77.3%
O=C(OCC(=O)c1c[nH]c2ccccc12)c1cccc(O)c1	93.7%
COc1ccc(C2(CNC(=O)Cc3ccc(OC)c(OC)c3)CCCC2)cc1	94.7%
Cc1nc2nc[nH]n2c(=O)c1C/C=C/c1ccccc1	102%
CC(=O)Nc1ccc(-c2csc(NC(=O)Nc3ccccc3)n2)cc1	95.7%
COc1cc(N=Cc2c(O)[nH]c3ccccc23)cc(OC)c1OC	115%
Fc1ccc2nc(N3CCCCC3)sc2c1	147% (active)
CCn1nc(C(=O)OCC(=O)N2c3ccccc3CC2C)c2ccccc2c1=O (stereo unspecified)	94.7%
COc1ccc(/C(N)=N/OC(=O)Oc2ccccc2)cc1	98.3%
COc1ccc(-c2csc(N3CCN(Cc4ccc5c(c4)OCO5)CC3)n2)cc1	101%
CC1=NN(c2ccccc2)C(=O)C1C(=O)c1ccc([N+](=O)[O-])cc1 (stereo unspecified)	94.7%
O=C(Nc1ccc2nccnc2c1)c1ccco1	127%
Cc1ccc(-c2csc(NNC(=O)c3ccccc3)n2)cc1	102%
OCC1(CCc2ccccc2)CCN(Cc2ccc3nsnc3c2)CC1	100%
CCC(C)N(C(=O)COC(=O)C1C(C(=O)OC)=C(C)NC(C)=C1C(=O)OC)C1CCS(=O)(=O)C1 (stereo unspecified)	102%
CCOc1cccc(C(=O)Nc2cccnc2)c1	101%
CCOC(=O)C1(Cc2ccc(Cl)cc2)CCN(C(=O)C2=NNC(=O)CC2)CC1	96.4%
CN(C)N(C)C(=O)C(O)(c1ccccc1)c1ccccc1	93.5%
O=C1NC(c2cccc(Cl)c2)Nc2ccccc21 (stereo unspecified)	107%
O=C(Nc1ccccc1)c1ccc2c(c1)OCO2	110%
